# Test results taken from PubChem BioAssay AID463173 (ICCB-Longwood Screening Facility, Harvard Medical School, 2010).
# In all, about 52,000 compounds went through this assay and about 4,300 (8.3%) were called active. No stated cut-off is given here; in the data, active means survival mostly below about 52% (no sharp cut-off); inactive means mostly above about 56%. For the sample, actives were picked, then their nearest neighbours and some compounds at random.
# Test system: DeltatarO mutant
# Experiment: S. aureus survival, RN4220 and DeltatarO strains – OD600, teichoic acid synthesis inhibitors, primary screen (AID 463173)
# Details: S. aureus RN4220 wild type/DeltatarO growth, OD600, 18 h, active compounds read low, screened at 18.75 µg/mL (by protocol)
row,SMILES,survival
1,COc1ccccc1C(=O)Nc1ccc(NC(=O)c2cccs2)cc1,51% (inactive)
2,CCOC(=O)c1cc(NC(=O)c2ccc(OC)cc2)c(=O)n2c1oc1ccc(Cl)cc12,46% (active)
3,O=C(NCCc1csc2nc(-c3cccc(F)c3)nn12)c1ccc(Br)o1,76% (inactive)
4,Cc1ccccc1OCC(O)Cn1c(=N)n(CCN2CCCCC2)c2ccccc21 (centres undefined),71% (inactive)
5,CCN(CC)C(=O)Cn1c(=O)n(-c2ccc(OC)cc2OC)c(=O)c2c(C)c(C(=O)N(CC)CC)sc21,89% (inactive)
6,Cc1ccc(S(=O)(=O)Nc2nc3n(n2)C(c2ccc(Cl)cc2)C=C(c2ccccc2)N3)cc1 (centres undefined),2% (active)
7,CC(NC(=O)C1CCN(S(=O)(=O)Cc2ccccc2)CC1)c1ccccc1 (centres undefined),68% (inactive)
8,CC1C(=O)N2CCCc3cc(S(=O)(=O)N4CCC(C(N)=O)CC4)cc1c32 (centres undefined),0% (active)
9,O=c1oc2c(F)cc(F)cc2cc1S(=O)(=O)c1ccc(F)cc1,60% (inactive)
10,COc1ccc(NC(=O)NC(C)c2c(-n3cccc3)sc(C)c2C)cc1OC (centres undefined),58% (inactive)
11,O=C(CCc1ccccc1)NCc1ccco1,88% (inactive)
12,O=C(Nc1ccc(F)cc1C(F)(F)F)C1CCN(c2ncccn2)CC1,76% (inactive)
13,CCN(c1ccccc1)S(=O)(=O)c1nnc(NC(=O)C2CCCCC2)s1,48% (active)
14,CC(=O)Nc1ccc(S(=O)(=O)N(Cc2ccccc2)Cc2ccccc2)cc1,54% (active)
15,COc1ccc(Nc2nc(N)nc(CSc3nc4cc(OC)ccc4s3)n2)cc1,41% (active)
16,CCc1ccc(NC(=O)CCn2nc(C)c(S(=O)(=O)N3CCCCC3)c2C)cc1,128% (inactive)
17,CCS(=O)(=O)NCC(c1ccco1)N1CCN(c2ccc(OC)cc2)CC1 (centres undefined),91% (inactive)
18,COc1cc(OC)c(NC(=O)CN(C)S(=O)(=O)c2ccc3c(c2)CCCC(=O)N3)cc1Cl,6% (active)
19,CCCN(CCC)S(=O)(=O)c1ccc(C(=O)N2CCn3c4c(c5cc(C)ccc53)CCCC42)cc1 (centres undefined),58% (inactive)
20,O=C(Cn1ncc2c(=O)oc3ccccc3c21)N1CCN(c2ccc(Cl)cc2)CC1,93% (inactive)
21,COC(=O)c1ccccc1NC(=O)[C@H]1O[C@@H]2OC(C)(C)O[C@@H]2[C@H]2OC(C)(C)O[C@H]21,95% (inactive)
22,CC(=O)Nc1ccc(S(=O)(=O)N2CCC(N3CCN(Cc4ccc(C)cc4)C(=O)C3=O)CC2)cc1,83% (inactive)

row,SMILES,survival
1,Cc1ccc(C)c(NC(=O)C(c2ccccc2)N2Cc3ccccc3C2=O)c1 (centres undefined),117% (inactive)
2,O=C(CCC(=O)N1CC2CCCN2c2ccccc21)NCc1ccc(F)cc1 (centres undefined),0% (active)
3,Cc1nn(C)c2c1c(C(F)(F)F)cc(=O)n2C(C)C(=O)N1CCN(c2ccccc2)CC1 (centres undefined),86% (inactive)
4,Cc1ccc(NC(=O)C(=O)NCCc2csc3nc(-c4ccccc4C)nn23)cc1Cl,86% (inactive)
5,CC(C)(C)C(=O)Nc1cc(-c2cccc(Br)c2)nn1-c1ccccc1,81% (inactive)
6,Cc1cc2c(cc1S(=O)(=O)N(C)CC(=O)Nc1cccc(C#N)c1)OCC(=O)N2,-2% (active)
7,COc1ccc(S(=O)(=O)c2c(O)c(C)cc(NC(=O)c3ccccc3)c2C(C)C)cc1,80% (inactive)
8,Cn1ncc2c(Nc3cccc(F)c3)ncnc21,117% (inactive)
9,Cc1cc(NC(=O)c2cc(-c3ccc(Cl)c(Cl)c3)on2)n(-c2ccccc2)n1,63% (inactive)
10,O=C(CC1Nc2cccc3cccc(c23)NC1=O)Nc1ccc(F)cc1 (centres undefined),111% (inactive)
11,Cc1cccc(C(=O)N(Cc2ccco2)Cc2ccccc2F)c1,102% (inactive)
12,CCc1ccc(C2c3c(-c4cc(C)ccc4O)n[nH]c3C(=O)N2Cc2cccnc2)cc1 (centres undefined),61% (inactive)
13,Cc1ccc(NC(=O)c2ccccc2Br)c(C(=O)c2ccccc2)c1,26% (active)
14,Cc1ccc(O)c(NC(=O)c2cc(-c3ccc4c(c3)OCO4)on2)c1,71% (inactive)
15,COc1ccc(CN(Cc2ccco2)C(=O)c2cc3ccccc3oc2=O)c(OC)c1,40% (active)
16,Cc1cccc(-n2cc(-c3ccccc3)nc2SCC(=O)Nc2ccccc2Cl)c1,115% (inactive)
17,COc1ccc(CCNC(=O)c2ccc3c(c2)CCN3S(=O)(=O)c2ccc(Cl)cc2)cc1,50% (inactive)
18,Cc1ccc2c(c1)c(=O)c1ccccc1n2CCCC(=O)Nc1cc(Cl)ccc1C,113% (inactive)
19,C=CCN(CC=C)C(=O)COc1ccc(Cl)cc1Cl,73% (inactive)
20,O=C(c1cccc(Cl)c1)N1c2ncnn2C2(CCCCC2)[C@@H]2CCCC[C@@H]21,80% (inactive)
21,CSc1ccc(CCNC(=O)Cn2nc(C)n3c(cc4sccc43)c2=O)cc1,88% (inactive)
22,Cc1ccc(OCCSc2nc3ccccc3n2CCC(=O)O)cc1C,47% (active)

row,SMILES,survival
1,CC(C)=NOC1=NS(=O)(=O)c2ccccc21,92% (inactive)
2,COc1ccc(N2CC(NC(=O)Cc3cccs3)CC2=O)cc1OC (centres undefined),94% (inactive)
3,CCC(C)NC(=O)c1cc(-c2cccc(OC)c2)on1 (centres undefined),32% (active)
4,O=C(CSc1nc2c(c(=O)[nH]1)CCCC2)Nc1cccc(O)c1,68% (inactive)
5,Cc1cc(Nc2ccccc2Cl)n2nc(-c3ccco3)nc2n1,88% (inactive)
6,Cc1ccc(Cn2c(=O)c3cccnc3n(CC(=O)Nc3cc(Cl)ccc3C)c2=O)cc1,85% (inactive)
7,COc1ccccc1CNC(=O)CSc1nc(=O)[nH]c2c1CCC2,78% (inactive)
8,CCSc1ncc(Cl)c(C(=O)Nc2nc3ccc(Cl)cc3s2)n1,100% (inactive)
9,CCCc1cc(=O)oc2cc(C)c3c(-c4ccccc4)coc3c12,65% (inactive)
10,CCc1ccc(CNC(=O)CN2C(=O)c3cccnc3Oc3ccc(C)cc32)cc1,72% (inactive)
11,CCOc1ccc(-c2cc(NC(=O)Nc3cccc(C(C)=O)c3)c(C(=O)OC)s2)cc1,53% (inactive)
12,Cn1nnnc1SCCNCc1ccc(OCc2ccc(Cl)cc2)cc1,68% (inactive)
13,CCOc1ccc2oc(=O)cc(CN3CCN(Cc4ccc(F)cc4)CC3)c2c1,83% (inactive)
14,COCCNC(=O)CCc1c(C)n(C)c2cc(-c3cc(OC)c(OC)c(OC)c3)nn2c1=O,25% (active)
15,CCOc1cc(C2C(C(=O)OC)=C(C)NC3=C2C(=O)c2ccccc23)ccc1O (centres undefined),31% (active)
16,CCN(CC)S(=O)(=O)c1nnc(NC(=O)c2ccc(C(C)C)cc2)s1,44% (active)
17,COc1ccc(C(=O)N2CC(=O)Nc3ccc(F)cc3C2c2ccc(F)cc2)c(OC)c1 (centres undefined),58% (inactive)
18,CCC(=O)Nc1ccc(-c2nc3ncccc3o2)cc1C,73% (inactive)
19,Cc1cc2oc(C(=O)Nc3c(C)n(C)n(-c4ccccc4)c3=O)cc(=O)c2cc1C,78% (inactive)
20,CCOC(=O)c1c(-c2ccccc2)oc2ccc(N(C(C)=O)S(=O)(=O)c3cc(C)ccc3C)cc12,54% (inactive)
